POLK inh = blocks human DNA polymerase kappa activity. Q9UBT6. purified Pol kappa, fluorescent DNA synthesis assay, 10 min. Potency, µM (top dose mostly 107 µM), without a hit: top-dose activity, negative = inhibition, actives largely listed as inhibitors. 400,000 tested, 0.53% active. AID 588579; note: potency is the fitted concentration of half-maximal effect; % is set by controls: 0 for no effect and ±100 for the full control effect
Target sequence (Q9UBT6 whole entry, looked up): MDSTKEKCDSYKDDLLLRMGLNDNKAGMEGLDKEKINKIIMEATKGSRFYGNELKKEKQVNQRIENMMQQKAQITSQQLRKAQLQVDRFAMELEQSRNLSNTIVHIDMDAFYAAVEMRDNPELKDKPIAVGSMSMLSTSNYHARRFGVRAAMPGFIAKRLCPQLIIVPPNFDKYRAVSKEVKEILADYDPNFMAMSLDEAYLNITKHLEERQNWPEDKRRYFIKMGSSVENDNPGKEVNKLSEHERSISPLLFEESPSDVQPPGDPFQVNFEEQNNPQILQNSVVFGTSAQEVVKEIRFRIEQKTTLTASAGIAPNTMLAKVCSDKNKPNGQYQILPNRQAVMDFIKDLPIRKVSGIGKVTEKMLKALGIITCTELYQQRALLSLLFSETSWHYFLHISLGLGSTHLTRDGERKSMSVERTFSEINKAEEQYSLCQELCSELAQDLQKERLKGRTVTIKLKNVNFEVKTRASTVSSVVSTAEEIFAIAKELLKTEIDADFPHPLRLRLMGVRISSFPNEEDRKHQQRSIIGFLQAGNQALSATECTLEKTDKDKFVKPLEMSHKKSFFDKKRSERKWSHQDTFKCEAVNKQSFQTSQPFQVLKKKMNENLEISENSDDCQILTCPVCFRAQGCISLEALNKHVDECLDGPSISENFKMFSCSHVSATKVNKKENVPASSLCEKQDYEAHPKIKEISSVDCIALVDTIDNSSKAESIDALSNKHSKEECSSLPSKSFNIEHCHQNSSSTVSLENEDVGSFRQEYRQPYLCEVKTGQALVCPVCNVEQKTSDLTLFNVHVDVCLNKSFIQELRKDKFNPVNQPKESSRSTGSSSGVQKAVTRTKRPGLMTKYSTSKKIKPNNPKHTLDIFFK
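Kinetic fluorescence readout at 0 and 10 min followed reaction start with substrate at 50 nM final. Beforehand, enzyme (10 nM Pol kappa) stood 15 min with compound at room temperature; buffer-only wells were negative controls.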
WRN inhibitor = inhibitors of human WRN helicase; Q14191; WRN helicase unwinding, fluorescent forked duplex, kinetic; Potency, µM (doses to about 114 µM), for the others: at the top dose activity change, negative = inhibition, actives largely listed as inhibitors; 360,000 tested, 0.46% active; AID 651768; note: potency is the fitted concentration of half-maximal effect; % is set by controls: 0 for no effect and ±100 for the full control effect; nearly all actives have a fitted effect of over 55% in size
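WRN at 20 nM final preincubated with compound 15 min at room temperature; reaction started with 100 nM fluorophore/quencher forked duplex oligonucleotide and 2 mM ATP final. Unwinding followed kinetically by red fluorescence (ex 525, em 598 nm).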
POLI inh = DNA polymerase iota (human) inhibition. Pol iota fluorescent replication assay, 10 min. Potency, µM (series often up to 115 µM), for inactives: at the highest dose activity, negative = inhibition, actives largely listed as inhibitors. 390,000 tested, 1% active. AID 588590; note: potency is the fitted concentration of half-maximal effect
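Pol iota at 10 nM preincubated 15 min with compounds at room temperature; reaction started with fluorescent substrate, 50 nM final. Fluorescence read kinetically at 0 and 10 min; buffer-only wells as negative control.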
POLH inh = blocks human DNA polymerase eta activity; recombinant Pol eta, fluorescent DNA replication assay; AID 588591; Potency, µM (titrated, usually from 114 µM), for inactives: at the top dose activity change, negative = inhibition, usual class: inhibitors; 390,000 tested, 1.2% active; note: potency is the fitted concentration of half-maximal effect; % is set by controls: 0 for no effect and ±100 for the full control effect
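Pol eta at 10 nM preincubated with compounds 15 min at room temperature; reaction started with fluorescent substrate (50 nM final) and read kinetically at 0 and 10 min.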
POLB inh = blocks human DNA polymerase beta activity. AID 485314. 340,000 tested, 1.3% active. Pol beta primer extension/strand displacement, fluorescence kinetic. Potency, µM (titrated, usually from 114 µM), inactives show top-dose activity change, negative = inhibition, usual class: inhibitors. P06746; note: potency is the fitted concentration of half-maximal effect; % is set by controls: 0 for no effect and ±100 for the full control effect
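Reaction started by 50 nM substrate onto compound-treated Pol beta (10 nM, 15 min preincubation, room temperature); plates read at 0 min and 10 min. Normalized concentration-effect data fitted by four-parameter Hill equation.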
PI5P4K alpha inh = inhibitors of human PI5P4K alpha | P48426 | PI5P4Kalpha enzyme, ADP-Glo luminescence, 60 min; stronger effect = lower value | max response, % | 330,000 tested, 1.2% active; active = max response of -50% or lower; inconclusive = between -30% and -50%; inactive = -30% or higher; note: value at the top dose of about 77 µM; % is set by controls: 0 for no effect and ±100 for the full control effect
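Quantitative HTS of the MLSMR library against PI5P4Kalpha with substrate. ATP added last at 5 microM final; room temperature, 60 minutes. Remaining ATP depleted, ADP converted and read as luminescence.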
Active calls of the source: *; ? = inconclusive; . = no result given; [ ] = remark or other dose. Only some compounds are listed: those with a hit (about 2.8% of all), similar ones and a draw of the others. Unless noted, calls come from the whole dose curve; as a rule, active = well fitted curve in the direction sought with a large enough effect; inconclusive = small, poorly fitted or top-dose-only effect, or another doubt; inactive = no such curve, though single readings can be large; an effect the other way counts as inactive or inconclusive.

SMILES	POLK inh	WRN inhibitor	POLI inh	POLH inh	POLB inh	PI5P4K alpha inh
CN(C)C(=O)c1cccc(-c2cnc3c(NC=O)cc(-c4ccccc4Cl)cn23)c1	.	-31%	.	.	.	-65*
O=c1cc(CSc2nc3ccccc3c(=O)[nH]2)c2ccc(O)cc2o1	?	-25%[57.1 µM]	?	40µM*	-25%	-30
C=C(C)CN(CC)c1nc(N)c2c(N)nc3c(c2c1C#N)CC(=O)N3C12CC3CC(CC(C3)C1)C2	-30%	-9%	14%	-10%	6%	-87*
CC(=O)N1CCc2c(sc(NC(=O)C3CC3)c2-c2nc3ccccc3s2)C1	-19%	-14%	48%	25µM*	24%	-21
Cc1ccc2c(c1)N(Cc1ccncc1)C(=O)C(C)O2 (stereo unspecified)	-14%	-1%	12%	-7%	9%	0
O=C1C=CC(=O)N1c1ccc2c(c1)C(NC(=O)C(F)(F)F)c1ccccc1-2 (stereo unspecified)	-14%	56µM*	22%	-2%	.	?
CC1CCCCN1c1nnc(NC(=O)c2cc(-c3ccc(Br)cc3)on2)s1 (stereo unspecified)	13%	-6%	4%	-3%	-8%	?
CC(C)CCN1C(=O)c2ccc(C(=O)Nc3ccccc3C(=O)O)cc2C1=O	-8%	-3%	?	-15%	?	-60*
COC(=O)c1ccccc1NC(=O)CSc1nc(O)c(-c2ccccc2)c(=O)[nH]1	-19%	-2%[11.6 µM]	84%	?	?	-11
CC(=O)c1c(C)[nH]c(C(=O)OCC(=O)Nc2ncc(Cl)c(C)c2Cl)c1C	-30%	-20%[57.1 µM]	?	89µM*	?	-54*
COc1cccc(N2[C@@H](CC(C)=O)c3ccc(/C=C/C(C)=O)cc3S2(=O)=O)c1	-4%	-16%	20µM*	?	.	-5
Cc1ccc2cccc(S(=O)(=O)N3CCCc4ccccc43)c2n1	1%	-5%	15%	-22%	20%	6
S=c1[nH]nc(-c2ccncc2)n1Cc1ccco1	3%	5%	-1%	-12%	7%	.
O=c1[nH]sc2ccccc12	0%	32µM*	25µM*	-2%	0%	-93*
Cc1ccc2nc(N3C(=O)C(O)=C(C(=O)c4ccco4)C3c3cccs3)sc2c1 (stereo unspecified)	-27%	-30%	?	-12%	3%	.
CCOC(=O)[C@]12CCCC=C1N(Cc1cccc3ccccc13)C(=O)[C@H](CC(=O)NCc1ccc(C)o1)C2	.	-9%	.	.	.	-19
CC(C)N1CC(=O)N2CSCC2C1=O (stereo unspecified)	.	2%	.	.	.	-1
Cc1ccccc1OCc1cc(=O)n2c(-c3ccccc3)csc2n1	-9%	.	12%	-5%	25%	.
C/C=C\C=C\C(=O)Nc1cccc(C2=NOC3(C2)C[C@@H](C(N)=O)N(C(=O)C(c2ccccc2)c2ccccc2)C3)c1 (stereo partly specified)	-2%	7%	?	-15%	-2%	-65*
Cn1cc(Br)c(C(=O)Nc2sc3c(c2C#N)CCC3)n1	-9%	-23%	107%	-9%	1%	-12
O=C1c2ccccc2-c2cc([N+](=O)[O-])c([N+](=O)[O-])cc21	0%	.	2.2µM*	.	.	.
COc1ccccc1C(C)NCC(=O)c1c(C)[nH]c2ccccc12 (stereo unspecified)	-18%	.	20%	.	.	.
N#CC(C#N)=C1C=CC=CN1/C(=C\c1ccco1)C(=O)c1ccc(Cl)cc1	-19%	22µM*	?	-13%	1%	0
O=C(COc1c(Cl)cccc1Cl)NN1C(=O)CSC1=S	-2%	-12%[11.6 µM]	18µM*	-5%	-19%	-11
O=C1CSC(=S)N1N=Cc1c(O)ccc2ccccc12	-23%	?	?	10%	.	-73*
SMILES	POLK inh	WRN inhibitor	POLI inh	POLH inh	POLB inh	PI5P4K alpha inh
COc1ccc(-c2ccc(CCC(=O)O)n2NC(N)=O)cc1	-9%	-5%	2%	-4%	6%	-9
CCC(C(=O)N1CCC(N2CCCCC2)CC1)n1nc(C)c2sc3ccccc3c2c1=O (stereo unspecified)	-14%	6%	-7%	-11%	-2%	-5
CN(CC(=O)Nc1ccc(F)cc1)C(=O)COC(=O)/C=C/c1ccccc1[N+](=O)[O-]	-15%	7%	-6%	-1%	.	0
NNc1nc2sc3c(c2c(=O)n1Cc1ccccc1)CCC3	?	-15%[11.6 µM]	?	2%	?	-74*
COc1cccc(Nc2ncc3nc(C)c(=O)n(CCC#N)c3n2)c1	-9%[60.1 µM]	.	.	.	.	.
N#C/C(=C\c1ccc(OC(=O)c2cccs2)cc1)c1nc2ccccc2[nH]1	-44%	?	34%	?	35µM*	-13
CC1(C(=O)O)Sc2[nH]c(=O)sc2C2c3ccccc3OC(=O)C21 (stereo unspecified)	-15%	-11%	-2%	10%	-10%	-91*
COc1ccc(NC(=O)C(Cl)=C(Cl)Cl)cn1	0%	4%	35%	-11%	16%	0
CSC1=NC(=O)/C(=C\c2cccc3ccccc23)S1	-5%	?	25%	-16%	50µM*	-22
CCN(CCCCCCN)c1ccc2c(=O)[nH][nH]c(=O)c2c1	-5%	0%[11.6 µM]	46%	79µM*	-27%	0
CCCNC(=O)CN1C(=O)CSc2ccc(S(=O)(=O)N3CCC(C)CC3)cc21	-1%	.	47%	-16%	14%	.
COc1ccc(CCN2CC(C(=O)Nc3cc(S(C)(=O)=O)ccc3Cl)CC2=O)cc1OC (stereo unspecified)	-18%	-3%	25%	-16%	.	-4
O=C(CSc1ccccc1Cl)NC1CCCc2ccccc21 (stereo unspecified)	-14%	-9%	95%	-7%	13µM*	?
Oc1ccc(Br)cc1C1C=C(c2ccc3c(c2)OCO3)NC(c2ccc(F)c(Br)c2)N1 (stereo unspecified)	4%	.	13µM*	.	.	.
CCOC(=O)c1sc(-c2ccccc2)cc1NC(=O)Nc1ccc([N+](=O)[O-])cc1	0%	-5%	7%	-2%	18%	-5
Cc1ccc(C(=O)Nc2nnc(CC(=O)N/N=C/c3ccncc3)s2)cc1	-18%	-15%[11.6 µM]	-4%	?	-25%	?
O=C(CSc1nc2c(c(=O)[nH]1)CCCC2)Nc1ccc(Cl)cc1F	-6%	0%	-2%[58.9 µM]	2%	9%	.
COc1cc(/C=C2/C(=O)NN(c3ccc(Cl)cc3)C2=O)ccc1OC(=O)c1ccco1	-22%	40µM*	-19%	28µM*	?	?
CC(C)Cn1c(SCC(=O)Nc2cccnc2Cl)nnc1-c1ccco1	4%	4%	-6%	-12%	.	-7
CCCCOC(=O)C1=C(C)NC(=O)NC1c1ccc([N+](=O)[O-])s1 (stereo unspecified)	?	-17%	89µM*	-27%	0%	-20
